An excerpt weighted towards active compounds, which were near 1.1% of everything screened.
MOR-DOR inv ag: inverse agonist of human OPRM1-OPRD1 heterodimerization; inhibition, % at 9.3 µM; AID 504357; cell-based MOR-DOR heterodimer luminescence, inverse agonism; 340,000 tested, 0.21% active; P35372+P41143; in the data active = inhibition above about 22%, passing the limit was not always enough
HTR5A ag ctr: activates human HTR5A in OPRM1-OPRD1 agonist counter-screen; P47898; HTR5A agonist assay, luminescence, cell-based; activation, % at 9.3 µM; 340,000 tested, 0.61% active; AID 504692; in the data active = activation mostly above about 9.5%, no sharp cut-off; inactive = mostly below about 7.6%
Target sequence (P47898 whole entry, looked up): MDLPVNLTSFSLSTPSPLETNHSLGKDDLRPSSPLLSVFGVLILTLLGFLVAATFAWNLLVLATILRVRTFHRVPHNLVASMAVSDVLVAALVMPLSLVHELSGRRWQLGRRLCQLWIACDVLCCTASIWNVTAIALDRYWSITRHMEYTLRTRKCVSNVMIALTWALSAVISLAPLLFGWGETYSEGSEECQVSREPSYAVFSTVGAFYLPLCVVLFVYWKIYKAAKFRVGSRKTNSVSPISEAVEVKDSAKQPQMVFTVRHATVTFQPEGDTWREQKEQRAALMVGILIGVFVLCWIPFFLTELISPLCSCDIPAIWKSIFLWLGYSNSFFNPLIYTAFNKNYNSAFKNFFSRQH
OPRM1-OPRD1 ag: OPRM1-OPRD1 heterodimerization agonism | cells, luminescence | activation, % at 9.3 µM | P35372+P41143 | 340,000 tested, 0.3% active
HTR5A inv ag: counter-screen for OPRM1-OPRD1 inverse agonists: human HTR5A inverse agonism; P47898; HTR5A cell line, luminescence; inhibition, % at 9.3 µM; 340,000 tested, 0.083% active; AID 504634; in the data active = inhibition mostly above about 23%, no sharp cut-off; inactive = mostly below about 18%
MOR-DOR ag conf: OPRM1-OPRD1 heterodimer agonism, confirmation | shares compounds with OPRM1-OPRD1 ag | cells, MOR-DOR heterodimerization, luminescence complementation | activation, % at 9.3 µM | 830 tested, 45% active
HTR5A ag ctr2: counter-screen for OPRM1-OPRD1 agonists: human HTR5A agonism | 830 tested, 8% active | HTR5A agonist counterscreen, cell luminescence | activation, % at 9.3 µM | shares compounds with OPRM1-OPRD1 ag; in the data active = activation above about 17%
MOR-DOR inv conf: OPRM1-OPRD1 heterodimer inverse agonism, confirmation. shares compounds with MOR-DOR inv ag. cells expressing OPRM1/OPRD1 heterodimer, luminescence. inhibition, % at 9.3 µM. 580 tested, 20% active; in the data active = inhibition above about 32%
HTR5A inv count: inverse agonist of human HTR5A in OPRM1-OPRD1 counter-screen; shares compounds with MOR-DOR inv ag; HTR5A-expressing cells, luminescence, inverse agonism; inhibition, % at 9.3 µM; 580 tested, under 10 active; AID 504914; call rule not given here
Numbers stand for hits; 0 = inactive; - = not tested or not shown. Cut-off read from the data, not from the text of the source, unless noted: active = activation above about 18%; inactive = the rest.

SMILES | MOR-DOR inv ag | HTR5A ag ctr | OPRM1-OPRD1 ag | HTR5A inv ag | MOR-DOR inv conf | HTR5A inv count | others
CN(C)S(=O)(=O)c1cccc(C(=O)Nc2ccccc2[N+](=O)[O-])c1 | 34 | 0 | 0 | 0 | 0 | 0
O=C1c2ccccc2-c2nc3ccccc3nc21 | 79 | 0 | 0 | 0 | 0 | 0
O=C(CN1C(=O)C(=O)c2ccccc21)c1ccccc1 | 52 | 0 | 0 | 0 | 0 | 0
O=C(NCCN1C(=O)CSC1=O)c1ccccc1 | 0 | 0 | 0 | 0 | - | -
O=S(=O)(NC(=NC1CCCCC1)c1ccccc1)c1ccccc1 | 0 | 0 | 0 | 0 | - | -
CCN1CCN(c2c(S(=O)(=O)c3ccc(C)c(C)c3)cnc3ccc(F)cc23)CC1 | 0 | 0 | 53 | 0 | - | - | MOR-DOR ag conf=0;HTR5A ag ctr2=0
Cc1cc(NC(=O)CSc2ccc(-c3nc4cc(C)c(C)cc4[nH]3)cn2)no1 | 0 | 0 | 20 | 0 | - | - | MOR-DOR ag conf=0;HTR5A ag ctr2=0
COc1ccc(S(=O)(=O)NNc2nc(C)cc(C)n2)cc1Br | 31 | 0 | 0 | 0 | 0 | 0
CSCCC1NC(=S)N(Cc2ccccc2)C1=O (stereo not given) | 42 | 0 | 0 | 0 | 0 | 0
CCOc1ccc(N=C2C(=O)Nc3ccc(C)c(Br)c32)cc1 | 53 | 0 | 0 | 0 | 83 | 0
CN(C)C(CNC(C(=O)Nc1ccc(F)cc1)c1ccccc1)c1ccccc1 (stereo not given) | 0 | 0 | 230.0 | 0 | - | - | MOR-DOR ag conf=0;HTR5A ag ctr2=0
Cc1ccc(-c2cnc(-c3ccccc3C(=O)O)o2)cc1 | 0 | 0 | 0 | 0 | - | -
Cc1ccc(S(=O)(=O)N=Nc2c(O)[nH]c3ccccc23)cc1 | 50 | 0 | 0 | 0 | 0 | 0
O=S1(=O)N=C(N=Nc2c(O)[nH]c3ccccc23)c2ccccc21 | 25 | 0 | 0 | 0 | 0 | 0
Cc1ccccc1Nc1nc(N)nc(CCl)n1 | 0 | 0 | 0 | 0 | - | -
Cc1cc(C)c(S(=O)(=O)c2cccc(Cl)c2)c(=O)[nH]1 | 0 | 0 | 0 | 0 | - | -
CC(=O)CCC(=O)OCC(=O)c1ccc(C(F)(F)F)cc1 | 45 | 0 | 0 | 0 | 0 | 0
COc1cccc(C(C#N)NCCCNC(C#N)c2cccc(OC)c2OC)c1OC (stereo not given) | 0 | 0 | 0 | 0 | - | -
NC(N)=NS(=O)(=O)c1ccc(N=C2C(=O)Nc3ccccc32)cc1 | 53 | 0 | 0 | 0 | 70 | 0
O=C(Nc1cccc(C(=O)N2CCOCC2)c1)C1CCCC1 | 0 | 0 | 0 | 0 | - | -
CCOc1cc(C=O)cc(Cl)c1OCC(N)=O | 0 | 0 | 0 | 0 | - | -
CC(C)C(=O)Nc1nnc(NC(=S)Nc2ccccc2)s1 | 36 | 0 | 0 | 0 | 34 | 0
Cc1nnsc1C(=O)NNc1ccc(C(C)(C)C)cc1 | 77 | 0 | 0 | 0 | 0 | 0
Cc1ccc2c(c1Br)/C(=N/N1C(=O)c3ccccc3C1=O)C(=O)N2 | 65 | 0 | 0 | 0 | 0 | 0
Cc1cc(O)c2c(c1)CC1C3CCC4CC(=O)CCC4(C)C3CC(=O)C21C (stereo not given) | 0 | 0 | 0 | 0 | - | -
SMILES | MOR-DOR inv ag | HTR5A ag ctr | OPRM1-OPRD1 ag | HTR5A inv ag | MOR-DOR inv conf | HTR5A inv count | others
O=C(COc1coc(CN2CCc3ccccc3C2)cc1=O)Nc1ccc(F)cc1 | 0 | 0 | 0 | 0 | - | -
O=C1c2ccccc2C(=O)c2c1ccc1c(=O)n(C3CCCCC3)[nH]c21 | 0 | 0 | 0 | 0 | - | -
Cc1ccc(S(=O)(=O)NCC(=O)N2CCN(S(=O)(=O)c3ccc(Cl)cc3)CC2)cc1C | 0 | 0 | 0 | 0 | - | -
Cc1ccc(C(=O)NCC(=O)OCC(=O)c2ccc(C)c([N+](=O)[O-])c2)cc1 | 51 | 0 | 0 | 0 | 42 | 0
CCN(C(=O)COC(=O)c1cccnc1SC)c1c(N)n(Cc2ccccc2)c(=O)[nH]c1=O | 0 | 0 | 0 | 0 | - | -
CN(C)C(CNC(=O)c1ccc2c(=O)n(-c3ccccc3F)c(=S)[nH]c2c1)Cc1ccccc1 (stereo not given) | 0 | 0 | 0 | 0 | - | -
CCCCCCC[C@@H](C/C=C/CCC(=O)N(C)C/C(=C/Cl)C/C(=C\C(=O)N1CC(OC)=CC1=O)OC)OC | 39 | 0 | 0 | 0 | 0 | 0
CC1=C(C)CC2C(C1)C(=O)c1ccc(Br)cc1S2(=O)=O (stereo not given) | 58 | 0 | 0 | 0 | 56 | 0
CC(C)OP(=O)(OC(C)C)C1(NS(=O)(=O)c2ccc(Cl)cc2)C=C(Cl)C(=O)C(Cl)=C1 | 0 | 0 | 0 | 0 | - | -
COc1ccc(C/C(N)=N/OC(=O)c2ccc(Cl)cc2)cc1 | 0 | 0 | 0 | 0 | - | -
Cc1ccc(C(=O)NC(C)c2ccc(F)cc2)cc1 (stereo not given) | 0 | 0 | 0 | 0 | - | -
CCn1c(C)cs/c1=N\C(=S)Nc1ccccc1C | 0 | 0 | 0 | 0 | - | -
Cc1ccc2c(c1)C(=O)C(=O)N2CCOc1ccccc1 | 38 | 0 | 0 | 0 | 0 | 0
CCCSc1ccc([C@@H]2[C@@H]3C(=O)N(C)C(=O)[C@@H]3[C@]3(C(=O)OC)CCCN23)cc1OC | 0 | 0 | 0 | 0 | - | -
Nc1nc(CCl)nc(Nc2ccc3ccccc3c2)n1 | 0 | 0 | 80 | 0 | - | - | MOR-DOR ag conf=0;HTR5A ag ctr2=0
COc1ccc(Oc2ccc3c(C(F)(F)F)cc(C(F)(F)F)nc3n2)cc1 | 0 | 0 | 0 | 0 | - | -
COc1cc(/C=C/C(=O)c2ccc(C)c([N+](=O)[O-])c2)cc(OC)c1O | 20 | 0 | 0 | 0 | 0 | 0
CC(=O)Nc1ccc(NC(=O)CSc2nnc(-c3cccs3)n2C)cc1 | 0 | 0 | 0 | 0 | - | -
Cc1c(C(=O)N(Cc2cccs2)C2CCS(=O)(=O)C2)oc2ccccc12 (stereo not given) | 0 | 0 | 27 | 0 | - | - | MOR-DOR ag conf=0;HTR5A ag ctr2=0
CN(C)CCC(=O)N1C/C(=C/c2ccccc2)C(=O)/C(=C\c2ccccc2)C1 | 43 | 0 | 0 | 0 | 0 | 0
O=C(CN1C(=O)C(=O)c2ccccc21)NC1CCCCC1 | 47 | 0 | 0 | 0 | 48 | 0
CCOC(=O)c1ccc(-n2c(N)c(C(=O)NCc3ccco3)sc2=S)cc1 | 30 | 0 | 0 | 0 | 0 | 0
Cc1ccccc1NC1=C/C(=N\S(=O)(=O)c2ccc(C(=O)O)cc2)c2ccccc2C1=O | 0 | 0 | 0 | 0 | - | -
CCOc1ccc(CN(C)c2ccc(S(=O)(=O)N3CCN(C)CC3)cc2[N+](=O)[O-])cc1OC | 0 | 0 | 0 | 0 | - | -
O=C1N(Cc2ccccc2)CC2(Br)COCOC12O (stereo not given) | 45 | 0 | 0 | 0 | 0 | 0
COc1cc([N+](=O)[O-])cc(/C=N/NC(=O)c2ccc(NC(=O)c3ccc(C)cc3)cc2)c1O | 0 | 0 | 0 | 0 | - | -
CNC(=O)c1nnsc1S(=O)(=O)c1ccc(Cl)cc1 | 32 | 0 | 0 | 0 | 0 | 0
O=C1C(=O)N(CCS(=O)(=O)c2ccccc2)c2ccccc21 | 58 | 0 | 0 | 0 | 0 | 0
ON1C(c2ccc(Cl)cc2Cl)N(O)[C@H]2CCCC[C@H]21 (stereo not given in full) | 63 | 0 | 0 | 0 | 0 | 0

Assay outcomes from PubChem.
